Screens deposited in PubChem BioAssay by National Center for Advancing Translational Sciences (NCATS).
An excerpt weighted towards active compounds, which were near 9.2% of everything screened.
HTT ATP protect: Huntington cell model cytoprotection by ATP luminescence; PC12 HTT-Q103 induced, cytoprotection, ATP luminescence, 40 h; Potency, µM (titrated, usually from 56.4 µM), for inactives: cytoprotection (ATP increase), actives largely listed as activators; 230,000 compounds, 0.14% hits; AID 1471; active means well fitted curve in the direction sought with a large enough effect; inconclusive means small, poorly fitted or top-dose-only effect, or another doubt; inactive means no such curve, though single readings can be large; an effect the other way counts as inactive or inconclusive; further: % of control where 0% means no effect; nearly all actives have a fitted effect of over 45% in size
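Quantitative HTS on tebufenozide-induced (100 nM) PC12 cells expressing HTTQ103 exon 1–GFP; compounds tested as a concentration series; survival measured via cellular ATP.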
ALDH1A1 block: ALDH1A1 (human) enzyme inhibition; 220,000 compounds, 7.3% hits; Purified ALDH1A1, NADH fluorescence, propionaldehyde substrate; Potency, µM (top dose mostly 75.3 µM), without a hit: at the top dose activity, negative = inhibition, hits mostly inhibitors; P00352;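 further: plate controls were no enzyme wells and a reference inhibitor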
HPGD inh: inhibitors of human 15-hydroxyprostaglandin dehydrogenase (HPGD) | P15428 | purified HPGD, NADH fluorescence kinetic, PGE2 substrate | Potency, µM, inactives show at the top dose activity change, negative = inhibition, hits mostly inhibitors | 150,000 compounds, 4.3% hits; further: on the % scale 0 is the no-effect control and ±100 the full control effect
Target sequence (P15428 whole entry, looked up): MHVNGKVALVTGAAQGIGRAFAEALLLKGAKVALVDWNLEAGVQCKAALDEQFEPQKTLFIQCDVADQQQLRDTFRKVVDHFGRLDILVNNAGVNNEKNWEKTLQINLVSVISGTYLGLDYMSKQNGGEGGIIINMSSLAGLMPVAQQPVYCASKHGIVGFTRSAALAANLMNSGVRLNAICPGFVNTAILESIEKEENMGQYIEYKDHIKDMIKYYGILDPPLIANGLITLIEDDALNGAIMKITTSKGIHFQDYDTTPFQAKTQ
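NADH formation kinetics: reaction with 30 uM PGE2 and 1 mM NAD+ (final), 20 nM enzyme, Tris-HCl pH 8 with Tween 20, after 15 min compound preincubation at room temperature. Fluorescence change, last versus first of five reads.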
LMNA splice mod: changes lamin A minigene splicing in HeLa cells. HeLa LMNA splicing GFP/RFP minigene ratio, 48 h. AID 1487. 200,000 compounds, 0.01% hits. Potency, µM (top dose mostly 46.1 µM), for the others: at the top dose ratio change, negative = inhibition, actives largely listed as inhibitors; active means well fitted inhibition curve with a large enough effect in the signal ratio, with a control signal flat, not every such curve was filed as active; inconclusive means small, poorly fitted or top-dose-only effect, or effect the other way, or a change in a side signal; the % refers to the signal ratio; further: on the % scale 0 is the no-effect control and ±100 the full control effect
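S3 HeLa stable clones carrying a lamin A-EGFP splicing minigene plus DsRed2 were seeded at 600 cells/well in Opti-MEM with 2% FBS, pin-dosed and incubated 48 h at 37°C. Acumen cytometry (488 nm) gave the GFP/RFP total-intensity ratio.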
HTT aggregate: mutant huntingtin aggregation inhibition; PC12 HttQ103-GFP aggregates, Acumen cytometry, 40 h; Potency, µM (titrated, usually from 46.1 µM), for the others: at the top dose activity change, negative = inhibition, hits mostly inhibitors; 220,000 compounds, 1.1% hits; AID 1688; active means well fitted curve in the direction sought with a large enough effect; inconclusive means small, poorly fitted or top-dose-only effect, or another doubt; inactive means no such curve, though single readings can be large; an effect the other way counts as inactive or inconclusive; further: on the % scale 0 is the no-effect control and ±100 the full control effect; nearly all actives have a fitted effect of over 60% in size
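Aggregate formation scored by laser-scanning cytometer (488 excitation, 500–530 emission) in lysed PC12 cells expressing Q103-GFP after 100 nM tebufenozide induction; library tested in dose series, with ATPLite reagent added in the multiplex.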
KDM4E inh: inhibitors of human JMJD2E histone demethylase. JMJD2E catalytic domain, FDH-coupled NADH fluorescence (FDH is formaldehyde dehydrogenase). 230,000 compounds, 1.6% hits. Potency, µM (highest dose often 57.1 µM), without a hit: at the highest dose activity change, negative = inhibition, most hits filed as inhibitors;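 further: 0% = wells with enzyme and -100% = buffer wells without enzyme; nearly all actives have a fitted effect of over 50% in size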
Target sequence (B2RXH2 1-337 limits assumed): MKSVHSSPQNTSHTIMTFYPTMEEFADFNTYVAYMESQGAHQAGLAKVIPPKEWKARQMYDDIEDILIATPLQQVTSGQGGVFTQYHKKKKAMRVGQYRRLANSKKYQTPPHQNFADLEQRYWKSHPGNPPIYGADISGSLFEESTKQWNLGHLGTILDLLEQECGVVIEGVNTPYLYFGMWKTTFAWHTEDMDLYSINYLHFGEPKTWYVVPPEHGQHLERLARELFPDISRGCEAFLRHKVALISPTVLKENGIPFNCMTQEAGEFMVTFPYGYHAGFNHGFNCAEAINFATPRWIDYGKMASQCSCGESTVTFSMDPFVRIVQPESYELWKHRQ
Active calls of the source: *; ? = inconclusive; nt = not tested or not shown; ! = a repeat was not active; [ ] = another dose, or the depositor's remark. Unless noted, the call rests on the fitted dose curve; in most records, active means well fitted inhibition curve with a large enough effect (not every such curve was filed as active); inconclusive means small, poorly fitted or top-dose-only effect, or another doubt; inactive means no such curve, though single readings can be large or run the other way. Potency means the concentration at half of the fitted maximal effect.

SMILES	HTT ATP protect	ALDH1A1 block	HPGD inh	LMNA splice mod	HTT aggregate	KDM4E inh
CCOc1ccccc1C(=O)Nc1nncs1	2%	-5%	-21%	-9%	1%	2%
O=C(CN1C(=O)C(=O)c2ccccc21)OCN1C(=O)c2ccccc2C1=O	4%[10 µM]	4%	nt	6%[46 µM]	-31%[9.22 µM]	-3%
CCC12CN3CC(CC)(CN(C1)C3c1ccc([N+](=O)[O-])o1)C2=O (stereo not drawn)	24%[10 µM]	?	nt	23%[46 µM]	5%[9.22 µM]	-20%
C/C(C[n+]1ccccc1)=N\N=C(N)N	3%[10 µM]	2%[13.5 µM]	-11%	nt	nt	nt
COc1ccc(C(=O)CCN(C)C)c2ccccc12	-10%[10 µM]	0.028µM*	-29%	nt	nt	nt
Fc1ccc(NC(=S)N2N=CCC2c2ccccc2)cc1 (stereo not drawn)	-24%	7.1µM*	-13%	21%	1%	1%
CCOC(=O)N1CCN(Cc2nc3c(c(=O)n(C)c(=O)n3C)n2Cc2ccc(F)cc2)CC1	-5%	-5%	-15%	-11%	18%	0%
O=C(NNc1ccc([N+](=O)[O-])cc1)c1ccccc1Cl	nt	-5%	nt	nt	24%	0%
COc1c(O)c(O)cc2c1oc1c3ccccc3oc(=O)c21	-13%	?	13µM*	nt	nt	16µM*
COc1ccc(O[C@H]2C=C[C@@H](c3ccccc3)O[C@H]2COC(=O)CC/C(C)=N/O[C@@H]2O[C@H](COC(C)=O)[C@H](OC(C)=O)[C@H](OC(C)=O)[C@H]2OC(C)=O)cc1	-2%[10 µM]	-5%[13.5 µM]	nt	nt	nt	nt
CS(=O)(=O)N(CC(=O)NCCSCc1ccccc1)c1ccccc1	-3%[10 µM]	28µM*	nt	nt	0%[9.22 µM]	6%
CS(=O)(=O)N(Cc1ccc(C(=O)NCCSCc2ccco2)cc1)c1ccccc1	-4%[10 µM]	14%	?	11%	11%	5%
CN(/N=C/c1cc(Cl)cc(Cl)c1O)C(=S)NC(C)(C)C	-3%[10 µM]	?	nt	-11%[46 µM]	4%[9.22 µM]	32µM*
CCn1nnc(NC(=O)c2ccc(C(C)(C)C)cc2)n1	-21%	-13%	-13%	7%	?	2%
CC(=O)c1ccc(NS(=O)(=O)c2ccc(CC(C)C)cc2)cc1	20%	6.3µM*	?	?	-2%[9.22 µM]	0%
O=C(Nc1nc2c(s1)CCCC2)Oc1ccccc1	8%	-13%	-13%	4%	-2%	-1%
O=C(c1nn(Cc2ccccc2)c(=O)c2ccccc12)N1CCN(C/C=C/c2ccccc2)CC1	-67%	13µM*	-5%	11%	-24%	-9%
O=C(NNC(=S)Nc1ccc(Cl)c(Cl)c1)c1ccccn1	nt	3.2µM*	nt	nt	nt	-3%
CC(=O)N1CCCc2cc(S(=O)(=O)N3CCCCC3)ccc21	nt	nt	nt	-5%[46 µM]	nt	nt
COc1ccc(OC)c(NC(=O)CN2C(=O)CCc3cc(S(=O)(=O)N4CCCCC4)ccc32)c1	nt	nt	nt	6%[46 µM]	nt	nt
CC(=O)OC/C=C(C)/C=C/C=C(C)/C=C/C1=C(C)CCCC1(C)C	9%	22µM*!	-6%	nt	nt	-3%
Cc1ccc(NC(=O)CNc2cccc(C)c2C)c(C)c1	-4%	8.9µM*	32µM*	2%	-8%	-5%
Cc1ccc(C2C(C#N)=C(N)Oc3cc(C)oc(=O)c32)o1 (stereo not drawn)	-3%[10 µM]	?	nt	nt	8%[9.22 µM]	-13%
Cn1c(-c2ccccc2)cnc1NCc1cc2c(cc1[N+](=O)[O-])OCO2	-13%[10 µM]	13µM*	-16%	-18%	-5%	-8%
Cc1cccc([N+](=O)[O-])c1C	-1%	-5%	-2%	nt	nt	nt
SMILES	HTT ATP protect	ALDH1A1 block	HPGD inh	LMNA splice mod	HTT aggregate	KDM4E inh
COc1cc(C(=O)/C=C/Nc2ccc(NC(C)=O)cc2)cc(OC)c1OC	-18%[10 µM]	-2%	28µM*	?	-3%	1%
O=C(CCCOc1ccccc1)N1CCCCC1	-39%	-1%	4µM*	7%	-1%	4%
Cc1cc(SCC(=O)N2CCCC2)nc2ccccc12	-13%[10 µM]	-27%	13µM*	?	-12%	1%
O=C(NCc1ccc(N2CCCC2=O)cc1)c1ccc(F)cc1	-34%	7%	nt	?	12%	6%
Cc1nc2c(=O)[nH]c(=S)n(C)c2nc1C	nt	7.1µM*	10µM*	-5%	3%	3%
Cc1[nH]n(-c2cccc(Cl)c2)c(=O)c1C=NCC(C)C	-50%	2%	nt	-1%[46 µM]	-1%	-13%
CC(C)(C)c1cnnn1-c1ccc(NC(=O)c2ccc3c(c2)OCO3)cc1	8%[10 µM]	12µM*	-26%	-12%	-22%	-3%
Cc1ccc(C(=O)n2nc(C)c(S(=O)(=O)N3CCCCCC3)c2C)cc1C	nt	nt	nt	-4%[46 µM]	nt	nt
O=C(O)CSc1nnc(Cn2nnc3ccccc32)n1CCc1ccccc1	1%	-6%	?	3%	19%	0%
C=C(C)C1Cc2nc(N)nc(C)c2C1 (stereo not drawn)	-26%	?	?	5%	-10%	?
NC(N)=NCCSSCCN=C(N)N	-7%[1.9 µM]	nt	nt	nt	nt	nt
O=C(CSc1nnc(-c2c[nH]c3ccccc23)o1)N1c2ccccc2CCc2ccccc21	-6%	3.5µM*	-21%	?	?	-1%
COc1ccc(C(=O)N/N=C/c2ccc(OC)c(OS(=O)(=O)c3ccccc3)c2)cc1	10%[10 µM]	10µM*	-13%	?	-6%	-4%
O=C(O)c1ccc(N=NNc2cccc([N+](=O)[O-])c2)cc1	-44%	1%	nt	-2%[46 µM]	5%	-5%
O=C(NC(=S)Nc1ccc(F)cc1)c1ccc2c(c1)OCCO2	-1%[10 µM]	13µM*	nt	nt	-22%	-9%
CCOC(=O)C1CCC(CN(Cc2ccc(Cl)cc2)S(=O)(=O)c2ccc(F)c(C(=O)Nc3cccc(F)c3)c2)CC1 (stereo not drawn)	nt	nt	nt	-10%[46 µM]	nt	nt
CC(C)(C)Sc1ccc(/C=N/O)cc1[N+](=O)[O-]	-13%	22µM*	nt	-4%[46 µM]	-8%[9.22 µM]	0%
COc1cc(SC#N)ccc1N=Cc1c(C)[nH]n(-c2ccc(C)c(C)c2)c1=O	-3%[10 µM]	0.28µM*	-15%	?	12%	1%
O=C(C1=NN[C@@H]2C(=O)N(c3cccc(F)c3)C(=O)[C@H]12)c1cnccn1	-20%[10 µM]	6.3µM*	nt	nt	6%[9.22 µM]	?
CC1Cc2nc(SCC(=O)NC3CCCCC3)n(C)c(=O)c2S1 (stereo not drawn)	6%[1.9 µM]	-102%	40µM*	20%	16%	?
NC(=O)c1c(NC(NC(=O)c2ccco2)C(=O)c2ccc(Cl)cc2)sc2c1CCCC2 (stereo not drawn)	-44%	18µM*	-20%	-5%	-15%	?
